Laboratory results: PubChem BioAssay (NCI)
Compounds without any hit were thinned out: in the full panel of roughly 79,000, 15% have a hit. Unmarked numbers belong to inactive results. Active and inactive are the calls of the source. No stated cut-off is given here; in the data, active means growth inhibition above about 70%; inactive means the rest. Where a SMILES comes first, the peptide text is derived from it. [ ]: non-standard residue; d: D form. The star is where a group is joined. ξ: configuration not given here. ξF = NC(Cc1ccccc1)C(=O)O; Cbz = O=C(OCc1ccccc1)*; Sar = CNCC(=O)O

Experiments:
[1] = NCI Yeast Anticancer Drug Screen. Data for the rad50 strain (AID 155);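 further: 0% = growth of vehicle-only cultures of the same strain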; settings: S. cerevisiae rad50 strain growth inhibition; at 50.0 µM; active compounds read high
In short: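 Vehicle-treated cultures provide the reference for the growth inhibition reported for compound-exposed, repair-deficient yeast.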

[2] = NCI Yeast Anticancer Drug Screen. Data for the mec2-1 strain (AID 157); settings: S. cerevisiae mec2-1 strain, at 50.0 µM, active compounds read high
In short: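 Vehicle-treated cultures served as reference for growth inhibition of compound-exposed mec2-1 yeast.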

[3] = NCI Yeast Anticancer Drug Screen. Data for the sgs1 mgt1 strain (AID 161);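 further: 0% = growth of cultures given vehicle only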; settings: S. cerevisiae sgs1 mgt1 strain, at 50.0 µM, active compounds read high
In short: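 Read-out: growth inhibition vs vehicle controls. Cells: mutant yeast strain deficient in DNA damage repair.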

[4] = NCI Yeast Anticancer Drug Screen. Data for the cln2 rad14 strain (AID 165);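 further: 0% = growth equal to vehicle treated cultures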; settings: S. cerevisiae cln2 rad14 strain, at 50.0 µM, active compounds read high
In short: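 Each compound was tested on cln2 rad14 yeast. Inhibition of growth was calculated against vehicle-exposed controls.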

[5] = NCI Yeast Anticancer Drug Screen. Data for the bub3 strain (AID 167); settings: S. cerevisiae bub3 mutant strain, at 50.0 µM, active compounds read high
In short: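 Mutant yeast screening strain plus compound; vehicle-treated cultures serve as the 0% inhibition reference.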

[6] = NCI Yeast Anticancer Drug Screen. Data for the mlh1 rad18 strain (AID 175); settings: S. cerevisiae mlh1 rad18 strain growth inhibition; at 50.0 µM; active compounds read high
In short: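 Vehicle-treated cultures served as the reference for growth inhibition in a yeast strain carrying DNA damage repair alterations exposed to each compound.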

| SMILES | growth inhibition [1] | growth inhibition [2] | growth inhibition [3] | growth inhibition [4] | growth inhibition [5] | growth inhibition [6] |
| --- | --- | --- | --- | --- | --- | --- |
| CCN(CC)CCCC(C)Nc1ccnc2c(Cl)cccc12 (stereo unspecified) | 15.7% | 14.3% | 22.4% | 22.6% | 5.2% | 2.4% |
| ClC(Cl)(Cl)C(c1ccc(Br)cc1)c1ccc(Br)cc1 | -18.1% | -29.5% | 1.15% | -43.3% | 16.8% | -0.25% |
| Fc1ccc2nncc(SCc3ccc(Cl)c(Cl)c3)c2c1 | -1% | 0.15% | 3.8% | -11.2% | 18.4% | -2.05% |
| COc1ccc(C(=O)N2CCN(C)CC2)cc1OC | 19.1% | -3.95% | -8.3% | 13.4% | -1.75% | 4.2% |
| COc1ccc(/C=C2\N=C(c3ccccc3)OC2=O)c(Br)c1OC(C)=O | -20.1% | 0.7% | -12.7% | -12.3% | -0.8% | 14.3% |
| O=P(CCCCCCCCCCP(=O)(c1ccccc1)c1ccccc1)(c1ccccc1)c1ccccc1 | -11% | 2.6% | 23.5% | 9.55% | 2.3% | 29.5% |
| COc1ccc(CCNC(=O)CC2CCN(C)CC2)cc1OC | -1.05% | -6.7% | 10.2% | -7.4% | 15.2% | -3.75% |
| CN(CC(=O)NC(Cc1ccccc1)C(=O)O)C(=O)OCc1ccccc1 (stereo unspecified) (Cbz-[Sar]-[ξF]-OH) | -16.9% | -7.95% | -1.2% | -6.2% | -16.1% | -10.6% |
| CCOC(=O)C(C)(Br)C(Br)c1ccc([N+](=O)[O-])cc1 (stereo unspecified) | 96.8% (active) | 93.2% (active) | 96.9% (active) | 42.7% | 80.9% (active) | 97% (active) |
| O=C(O)C1(C(=O)O)CCCCC1.[NH-]CC1(C[NH-])CCCCC1.[Pt+2] | 21.8% | 9.95% | 27.8% | 21.1% | 5.85% | 14.9% |
| CC(=O)NC1(C#N)c2ccccc2-c2ccccc21 | 18.6% | 4.2% | 18.9% | 9.3% | 5.25% | 4.55% |
| CC(=O)Nc1ccc(C=O)cc1[N+](=O)[O-] | 14.2% | 33.3% | 4.05% | -12.8% | -0.6% | 13.4% |
| O=c1oc2ccc(Cl)cc2c(=O)n1-c1cc(Cl)ccc1[N+](=O)[O-] | -4.65% | -21% | -6.8% | -11.5% | 0.45% | 21.6% |
| COc1cccc2c(Nc3ccc(S(=O)(=O)Nc4ncccn4)cc3)c3ccc([N+](=O)[O-])cc3nc12 | 59.8% | 12.1% | 29.2% | 11.2% | 32.2% | 16.2% |
| CCNC(=O)CCP(=O)(CCC(=O)NCC)CCC(=O)NCC | 7.25% | -3.05% | 3.9% | -4.35% | -6.7% | 6% |
| O=[N+]([O-])c1ccc2[nH]ncc2c1 | 19.2% | -8.05% | 0.35% | -3.15% | 8.45% | 13.7% |
| CC(=O)NC(=O)NC1=NCCC(=O)N1CCc1c[nH]c2ccccc12 | 4.35% | -29% | -6.3% | 6.25% | -19.1% | 7.2% |
| C=CCCCCCCCCCCC | -11.3% | -11.2% | -14.1% | 11.7% | 1.95% | -4.9% |
| NC(N)=NCCCS | 11.9% | 11.3% | 14.3% | -7.8% | 4.15% | 7.05% |
| Cc1ccc(C#N)c2c1CCC2 | 2.65% | -10.7% | 3.05% | -50% | -13% | 2.6% |
| CCCc1cc(=O)oc2c3c(c4c(c12)OC(C)(C)CC4)O[C@H](C)C(C)C3O (stereo partly specified) | 24.8% | 11.6% | 11.6% | 26.1% | 47.6% | 35% |

| SMILES | growth inhibition [1] | growth inhibition [2] | growth inhibition [3] | growth inhibition [4] | growth inhibition [5] | growth inhibition [6] |
| --- | --- | --- | --- | --- | --- | --- |
| CCn1cc(C(=O)C(=O)N(C)C)c2ccccc21 | 13.2% | -7.75% | -2.5% | -3.35% | 17.2% | 1.95% |
| CCOc1ccc(-c2cc(-c3ccc(OCC)cc3)cc(-c3ccc(OCC)cc3)c2)cc1 | -2.05% | -9.7% | 1.3% | -7.2% | -5.05% | -2.85% |
| Cc1ccc(S(=O)(=O)c2ccccn2)cc1 | -37.2% | -11.2% | -9.35% | -1.7% | -13% | -24.1% |
| O=C(O)c1ccc(F)cc1C(=O)O | 5.5% | 6% | 4.75% | 5.25% | 3.2% | 1.45% |
| N=C1CCCS1 | -7.05% | -2.35% | -7.1% | -6.3% | -49.5% | -4.7% |
| ClCCOCc1ccc(Cl)c(Cl)c1 | 8.8% | -16.9% | 6.15% | -13.5% | -18% | 9% |
| NC(N)=NC(=S)Nc1ccc(Cl)cc1 | 21.6% | 1.6% | 7.55% | -4% | -15.7% | 31.1% |
| CC(C)(C)NCC(O)c1ccc(O)c(CO)n1 (stereo unspecified) | 1.3% | -8.05% | -19.4% | 9.05% | -8.9% | -3.3% |
| O=C1CC(c2ccccc2)C(c2ccccc2)C1 (stereo unspecified) | 6% | 0.45% | 4.2% | 4.2% | -24.1% | -0.25% |
| CC1(C)CCC(=O)OC1C[N+](=O)[O-] (stereo unspecified) | 39.8% | -10.8% | 24.2% | 11.8% | 0.3% | 39.4% |
| COc1ccc2cc1Oc1ccc(cc1)CC1c3cc(c(OC)cc3CCN1C)Oc1c(O)c(OC)cc3c1C(C2)N(C)CC3 (stereo unspecified) | 14.6% | -10.4% | 10.8% | 16.2% | 15.8% | 1.95% |
| CCC(=O)c1c(NOC2OCC(OC(C)=O)C(OC(C)=O)C2OC(C)=O)nc(OC)n(C)c1=O (stereo unspecified) | -18.3% | -0.65% | -35.2% | 9.6% | -24.8% | -11.5% |
| O=C1OC(c2ccc(O)c(O)c2)(c2ccc(O)c(O)c2)c2ccccc21 | -27.9% | -24.2% | -27.1% | 5.8% | -21.7% | -32.6% |
| CCCCCCCCCCOC1C(C(C)OCCCN(C)C)OC2OC3(CCCCC3)OC21 (stereo unspecified) | 91.8% (active) | 93.3% (active) | 40.7% | 16.1% | -31.6% | 86.2% (active) |
| C/C(=C\C(=O)c1cccc([N+](=O)[O-])c1)c1cccc([N+](=O)[O-])c1 | 1.35% | 15.3% | 0.7% | -21.6% | 2.6% | 29.6% |
| CC1NC(=O)CC(c2ccccc2)N(N=O)C1c1ccccc1 (stereo unspecified) | -53.5% | -3.3% | -4.1% | -7% | -9.05% | 8.65% |
| COC=C(C(=O)OC)C(=O)OC | -1.65% | 3.9% | 0.5% | 0.2% | -10.5% | 3.85% |
| Cc1onc(-c2ccc(-c3noc(C)c3C(=O)O)cc2)c1C(=O)O | -1.9% | -7.75% | -3.25% | -5.4% | -10.4% | 11.4% |
| CCCCCCn1cnc2c(=O)[nH]c(N)nc21 | -2% | 3.5% | -17.2% | -7.05% | -8.65% | -10.2% |
| CCCC1c2c(cc(=O)[nH]c2O)C(=O)N1Cc1ccccc1 (stereo unspecified) | -10.2% | -16.5% | -14.4% | 17.8% | -17.6% | -0.9% |
